Laboratory results published in PubChem BioAssay AID1159580 (chemical genetic matrix, 2015).
The whole screen tested about 5,500 compounds, of which about 2,000 (36%) were called active. Inconclusive results (about 18%) are left out. This is one part of the list. Unmarked numbers belong to inactive results. No stated cut-off is given here; in the data, active means normalized growth mostly below about 0.91 (no sharp cut-off); inconclusive means no clear call, values can overlap the other calls; inactive means mostly above about 0.92.

Test: chemical genetic growth profiling, strain panel (AID 1159580);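 further: tested at 20 µM; growth read once vehicle control cultures reached saturation at 30 °C; 1 = growth at the plate median or of vehicle wells; lower values mean less growth of the strain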
Settings: S. cerevisiae deletion strains, growth OD
[1] = locus YHR030C, strain SLT2, active compounds read low
[2] = locus YHR079C, strain IRE1, active compounds read low
[3] = locus YJL095W, strain BCK1, active compounds read low
[4] = locus YJR066W, strain TOR1, active compounds read low
[5] = locus YLR113W, strain HOG1, active compounds read low
[6] = locus YNL183C, strain NPR1, active compounds read low
[7] = locus YOR231W, strain MKK1, active compounds read low
[8] = locus YPL256C, strain CLN2, active compounds read low

## CC(C)=CCC/C(C)=C/CC/C(C)=C/CC/C(C)=C/CO
[1]
  normalized growth: 1.06
[2]
  normalized growth: 1.05
[3]
  normalized growth: 1.04
[4]
  normalized growth: 0.944
[5]
  normalized growth: 0.975
[6]
  normalized growth: 0.932
[7]
  normalized growth: 0.998
[8]
  normalized growth: 1.08

## CC(C)=CCC/C(C)=C/CC/C(C)=C/CO
[1]
  normalized growth: 0.416 (active)
[2]
  normalized growth: 0.506 (active)
[3]
  normalized growth: 0.609 (active)
[4]
  normalized growth: 0.804 (active)
[5]
  normalized growth: 0.35 (active)
[6]
  normalized growth: 0.732 (active)
[7]
  normalized growth: 0.407 (active)
[8]
  normalized growth: 0.388 (active)

## CC(C)=CCC/C(C)=C/CC/C(C)=C/CC/C(C)=C/CC/C(C)=C/CC/C(C)=C/CC/C(C)=C/CC/C(C)=C/CC/C(C)=C/CO
Locus YAL021C, strain ccr4, active compounds read low
  normalized growth: 0.988
Locus YAL026C, strain drs2, active compounds read low
  normalized growth: 1
Locus YAL030W, strain snc1, active compounds read low
  normalized growth: 0.993
Locus YBL061C, strain skt5, active compounds read low
  normalized growth: 0.988
Locus YBR009C, strain hhf1, active compounds read low
  normalized growth: 0.995
Locus YBR023C, strain chs3, active compounds read low
  normalized growth: 1
Locus YBR171W, strain sec66, active compounds read low
  normalized growth: 1
Locus YBR231C, strain swc5, active compounds read low
  normalized growth: 0.986
Locus YBR279W, strain paf1, active compounds read low
  normalized growth: 0.966
Locus YCL011C, strain gbp2, active compounds read low
  normalized growth: 0.985
Locus YCL016C, strain dcc1, active compounds read low
  normalized growth: 0.99
Locus YCL061C, strain MRC1, active compounds read low
  normalized growth: 0.994
Locus YCL069W, strain vba3, active compounds read low
  normalized growth: 0.99
Locus YCR088W, strain abp1, active compounds read low
  normalized growth: 0.988
Locus YDL005C, strain med2, active compounds read low
  normalized growth: 0.992
Locus YDL040C, strain nat1, active compounds read low
  normalized growth: 0.992
Locus YDR001C, strain nth1, active compounds read low
  normalized growth: 0.99
Locus YDR069C, strain doa4, active compounds read low
  normalized growth: 1.01
Locus YDR137W, strain rgp1, active compounds read low
  normalized growth: 1.01
Locus YDR159W, strain sac3, active compounds read low
  normalized growth: 1.1
Locus YDR195W, strain ref2
  normalized growth: 0.997
Locus YDR297W, strain sur2, active compounds read low
  normalized growth: 0.99
Locus YDR334W, strain swr1, active compounds read low
  normalized growth: 1.01
Locus YDR335W, strain msn5, active compounds read low
  normalized growth: 1
Locus YDR392W, strain spt3, active compounds read low
  normalized growth: 1.11
Locus YEL003W, strain gim4, active compounds read low
  normalized growth: 1
Locus YEL037C, strain rad23, active compounds read low
  normalized growth: 1.02
Locus YEL061C, strain CIN8 (second series), active compounds read low
  normalized growth: 0.998
Locus YER015W, strain faa2, active compounds read low
  normalized growth: 0.995
Locus YER016W, strain bim1, active compounds read low
  normalized growth: 0.991
Locus YER111C, strain swi4, active compounds read low
  normalized growth: 0.996
Locus YER155C, strain BEM2 (second series), active compounds read low
  normalized growth: 1.01
Locus YFR010W, strain ubp6, active compounds read low
  normalized growth: 1.01
Locus YGL167C, strain pmr1, active compounds read low
  normalized growth: 1
Locus YGL173C, strain kem1, active compounds read low
  normalized growth: 0.998
Locus YGL227W, strain vid30, active compounds read low
  normalized growth: 0.983
Locus YGL240W, strain doc1, active compounds read low
  normalized growth: 1.03
Locus YGL253W, strain hxk2, active compounds read low
  normalized growth: 0.983
Locus YHR013C, strain ard1, active compounds read low
  normalized growth: 0.987
Locus YHR027C, strain rpn1, active compounds read low
  normalized growth: 0.986
[1]
  normalized growth: 1.02
[2]
  normalized growth: 1.01
Locus YHR142W, strain chs7, active compounds read low
  normalized growth: 0.983
Locus YJL092W, strain hpr5, active compounds read low
  normalized growth: 1
Locus YJL095W, strain BCK1 (second series), active compounds read low
  normalized growth: 0.992
[3]
  normalized growth: 1.01
Locus YJL115W, strain asf1, active compounds read low
  normalized growth: 0.989
Locus YJL129C, strain trk1, active compounds read low
  normalized growth: 0.961
Locus YJL154C, strain vps35, active compounds read low
  normalized growth: 0.995
Locus YJL164C, strain tpk1, active compounds read low
  normalized growth: 0.989
Locus YJL166W, strain qcr8, active compounds read low
  normalized growth: 0.991
Locus YJL187C, strain SWE1, active compounds read low
  normalized growth: 1
[4]
  normalized growth: 0.975
Locus YKL160W, strain elf1, active compounds read low
  normalized growth: 0.996
Locus YKR026C, strain gcn3, active compounds read low
  normalized growth: 1
Locus YKR091W, strain srl3, active compounds read low
  normalized growth: 0.989
Locus YLL001W, strain dnm1, active compounds read low
  normalized growth: 0.976
Locus YLL026W, active compounds read low
  normalized growth: 0.995
Locus YLL041C, strain sdh2, active compounds read low
  normalized growth: 0.996
Locus YLR027C, strain aat2, active compounds read low
  normalized growth: 1.03
[5]
  normalized growth: 0.971
Locus YLR221C, strain rsa3, active compounds read low
  normalized growth: 0.965
Locus YLR258W, strain gsy2, active compounds read low
  normalized growth: 0.992
Locus YLR262C, strain YPT6 (second series), active compounds read low
  normalized growth: 1.01
Locus YLR320W, strain mms22, active compounds read low
  normalized growth: 0.992
Locus YLR342W, strain FKS1, active compounds read low
  normalized growth: 0.993
Locus YLR357W, strain rsc2, active compounds read low
  normalized growth: 1.12
Locus YLR370C, strain arc18, active compounds read low
  normalized growth: 0.995
Locus YLR384C, strain iki3, active compounds read low
  normalized growth: 0.994
Locus YML120C, strain ndi1, active compounds read low
  normalized growth: 0.99
Locus YMR058W, strain fet3, active compounds read low
  normalized growth: 1.05
Locus YMR125W, strain sto1, active compounds read low
  normalized growth: 0.984
Locus YMR129W, active compounds read low
  normalized growth: 0.99
Locus YMR205C, strain PFK2, active compounds read low
  normalized growth: 0.982
Locus YMR231W, strain pep5, active compounds read low
  normalized growth: 1
Locus YNL071W, strain lat1, active compounds read low
  normalized growth: 0.992
[6]
  normalized growth: 0.943
Locus YNL209W, strain ssb2, active compounds read low
  normalized growth: 0.991
Locus YNL248C, strain rpa49, active compounds read low
  normalized growth: 1.16 [resistant] (active)
Locus YNL322C, strain KRE1 (second series), active compounds read low
  normalized growth: 0.982
Locus YNR049C, strain mso1, active compounds read low
  normalized growth: 1.02
Locus YOR001W, strain rrp6, active compounds read low
  normalized growth: 1.03
Locus YOR070C, strain gyp1, active compounds read low
  normalized growth: 0.986
Locus YOR080W, strain dia2, active compounds read low
  normalized growth: 1
Locus YOR083W, strain WHI5, active compounds read low
  normalized growth: 0.977
Locus YOR106W, strain vam3, active compounds read low
  normalized growth: 0.969
[7]
  normalized growth: 1
Locus YOR265W, strain rbl2, active compounds read low
  normalized growth: 1.01
Locus YOR270C, strain vph1, active compounds read low
  normalized growth: 1.12
Locus YOR290C, strain snf2, active compounds read low
  normalized growth: 1.08
Locus YPL051W, strain arl3, active compounds read low
  normalized growth: 1.02
Locus YPL078C, strain atp4, active compounds read low
  normalized growth: 0.996
Locus YPL106C, strain sse1, active compounds read low
  normalized growth: 1
Locus YPL240C, strain hsp82, active compounds read low
  normalized growth: 1
[8]
  normalized growth: 1.01
